We go through 87 molecules from PubChem BioAssay AID743398 (Broad Institute, 2014).

Structures are written as SMILES. In all, about 300,000 compounds went through this assay and about 3,600 (1.2%) were called active. Cut-off read from the data, not from the text of the source: active = activation above about 30% (passing the limit was not always enough); inconclusive = no clear call, values can overlap the other calls. The sample as a whole holds a higher share of actives than the screen did.

This assay can be described thus: activation of beta-catenin signaling reporter – cell-based, plate reader, single point, primary screen (AID 743398).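 Note: 0% = neutral control wells and 100% = positive control wells.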 To be noted: Wnt/beta-catenin reporter cell assay, activator, at 9.35 µM, stronger effect = higher value.
Turning to `O=S(=O)(Nc1ccc2nc(-c3ccco3)[nH]c2c1)c1ccccc1`, the activation is 37.5% (active).

As to `CCC(=O)Nc1sc(C(=O)Nc2ccccc2)c(C)c1C(=O)OC`, the activation is 68.1% (active).

In the case of `Cc1cc(O)c(NC(=O)c2ccc(C)c([N+](=O)[O-])c2)cc1C`, the activation is 4.77% (inactive).

For `COC(=O)Cc1[nH]n(-c2nc3ccccc3s2)c(=O)c1C(C)=Nc1ccc(OC)cc1`, the activation was -8.84% (inactive).

With `Nc1[nH]c(C(=O)c2ccc(Br)cc2)c(-c2ccc3c(c2)OCO3)c1C(=O)NCCc1c[nH]c2ccccc12`, the activation was 0.212% (inactive).

With `Cn1c(NC(=O)c2ccccc2)nc2ccccc21`, the activation is 19.2% (inactive).

Regarding `COc1cc(/C=N/Nc2nc3ccccc3s2)ccc1O`, the activation was 76.9% (active).

`Cc1ccc(-c2cn(S(=O)(=O)c3cccc([N+](=O)[O-])c3)nc2N)cc1`: the activation was -0.55% (inactive).

Consider `CCCCCCCCN1C(=O)[C@@H](CC(=O)NCc2ccc(C)o2)C[C@@]2(C(=O)OC)C1=C[C@H](C(C)(C)C)O[C@@H]2C`, for which the activation was -3.74% (inactive).

For `COC(=O)C(C(=O)OC)c1ccccc1NS(=O)(=O)c1cccc2ccccc12`, the activation was -4.59% (inactive).

Consider `CC1CC(C)CN(CC(=O)Nc2ccc(S(N)(=O)=O)cc2)C1` (configuration not stated), for which the activation is -0.27% (inactive).

`CN1C(=O)C(Br)(Br)CC1c1cccnc1` (configuration not stated): the activation was 0.101% (inactive).

For `O=S(=O)(Nc1ccc2nc(N3CCOCC3)sc2c1)c1ccccc1`, the activation is 29.3% (inactive).

Consider `CCNC(=O)C1(C)CCCN(Cc2noc(-c3ccccc3OC)n2)C1` (configuration not stated), for which the activation was -3.24% (inactive).

Consider `COc1ccccc1-c1ccc([C@@H]2C[C@H]3[C@H](CON3C)CN2S(=O)(=O)c2cc(Cl)cc(Cl)c2)cc1`, for which the activation was -3.43% (inactive).

`CC(=O)c1cnc(-c2ccccc2)s1`: the activation is 2.94% (inactive).

As for `C[C@H]([C@@H](O)[C@@H](O)[C@@H](C)C(C)(C)C)[C@H]1CC[C@H]2C3CC[C@H]4C[C@H](OS(=O)(=O)O)[C@@H](OS(=O)(=O)O)C[C@]4(C)[C@H]3CC[C@]12C` (some centres not stated), the activation was -0.623% (inactive).

As to `O=[N+]([O-])c1cccc(C=NN=Cc2ccccc2O)c1`, the activation was 68% (active).

Turning to `Brc1ccc2nc(N3CCCC3)sc2c1`, the activation was 43.7% (active).

Turning to `COC(=O)C1=C(C(=O)OC)C2C=C(C(C)C)C1C(=O)C2(C)O` (configuration not stated), the activation was -3.31% (inactive).

On to `OC(c1ccccc1)(c1ccccc1)C1CCN(CCCOc2ccccc2)CC1`, for which the activation is -5.07% (inactive).

On to `CCCCOc1ccc(-c2nnc(-c3ccco3)o2)cc1`, for which the activation is 46.7% (active).

On to `Cc1ccc(C(=O)N/C(=C/c2cccs2)C(=O)NCC2CCCO2)cc1` (configuration not stated), for which the activation is -12.8% (inactive).

As to `CCOc1ccccc1C(=O)N1CCC[C@@H]1C(=O)N1CCC[C@H]1C(=O)NCc1ccccc1`, the activation was 1.73% (inactive).

Consider `CC(=O)c1ccc(-c2cnc3c(NC=O)cc(-c4cccc(NS(C)(=O)=O)c4)cn23)cc1`, for which the activation is 1.57% (inactive).

For the molecule `Cc1ccc(C(=O)Nc2nnc(-c3ccncc3)s2)o1`, the activation was 2.92% (inactive).

Consider `NC(=O)CSc1nnc(NC(=O)c2ccc(Br)o2)s1`, for which the activation is 3.36% (inactive).

For `CC(C)c1cccc(-c2csc(C(O)c3ccccc3)n2)c1` (configuration not stated), the activation is 1.98% (inactive).

Consider `C=CCNC(=O)c1ccc2c3n(nc2c1)-c1ccc(C)cc1CO3`, for which the activation is 38.9% (active).

Turning to `COc1ccc(NC(=O)c2sc(=O)n(Cc3ccc(S(=O)(=O)N(C)C)cc3)c2C)cc1`, the activation was -1.18% (inactive).

As to `COCCNC(=O)c1ccc2nc(Cc3ccc(OC)c(OC)c3)oc2c1`, the activation was 1.55% (inactive).

On to `O=C(c1cc(COc2cccc(C(F)(F)F)c2)on1)N1CCSCC1`, for which the activation is 1.55% (inactive).

In the case of `O=C(NCC(=O)N1CCCCCCC1)c1ccccc1Cl`, the activation was 12.1% (inactive).

For `COc1cccc(CNc2nc(NCc3cccs3)nc3ccsc23)c1`, the activation is -1.69% (inactive).

`Cc1ccc(NC(=O)Nc2ccc3oc(C)nc3c2)cc1`: the activation was 53.7% (active).

Take `CCCCCCN1C[C@H](O)[C@@H](n2cc(C3CC3)nn2)C[C@@H]1c1ccc(Cl)cc1`: the activation is 0.514% (inactive).

`COc1ccc2oc(-c3cccc(NC(=O)CSc4ccc(Cl)cc4)c3)nc2c1`: the activation was 22.7% (inactive).

For the molecule `COc1ccc(C2=NN(C(C)=O)C(c3ccccc3)C2)cc1` (configuration not stated), the activation was 3.24% (inactive).

As for `CC1CCCC(C)N1C(=O)COC(=O)c1ccccc1C(=O)c1ccccc1` (configuration not stated), the activation was -3.33% (inactive).

For `Cc1ccc2nc(-c3ccco3)c(Cc3cccc(Cl)c3)n2c1`, the activation was -1.15% (inactive).

As to `CCOc1ccc(/C(O)=C2\C(=O)C(=O)N(c3ccc(OC)cc3)C2c2ccccc2[N+](=O)[O-])cc1` (configuration not stated), the activation was 53.5% (active).

As to `Fc1cccc(Cc2c(-c3cccc(Cl)c3)nc3ccc(Br)cn23)c1`, the activation was 16.8% (inactive).

In the case of `COC(=O)[C@]12C[C@H](CC(=O)N3CCN(C(=O)C4CC4)CC3)C(=O)N(Cc3ccc4c(c3)OCO4)C1=C[C@H](C(C)(C)C)O[C@@H]2C`, the activation is -4.23% (inactive).

Consider `CCOc1ccc(Cl)cc1-c1cc(C(=O)NCc2cccs2)[nH]n1`, for which the activation is -2.6% (inactive).

On to `COC(=O)C(C)Oc1ccc2c(c1)O/C(=C\c1cccc(Br)c1)C2=O` (configuration not stated), for which the activation is -0.1% (inactive).

Consider `O=C(NCC(=O)N(CC1CCCO1)C(C(=O)NC1CCCCC1)c1ccccc1)c1ccco1` (configuration not stated), for which the activation was -4.62% (inactive).

In the case of `O=C(Nc1ccc(Cl)cn1)c1ccccc1-c1ccccc1`, the activation is -0.296% (inactive).

`COc1ccc(C2Nc3ccccc3C(=O)N2Cc2ccccc2)cc1Cn1nnc2ccccc21` (configuration not stated): the activation is -5.17% (inactive).

`O=[N+]([O-])c1cc(Br)c(O)c(/C=N/Nc2nc3ccccc3s2)c1`: the activation was 8.44% (inactive).

Consider `Cc1sc2ncnc(N3CCC(C(=O)Nc4nc5ccc(Cl)cc5s4)CC3)c2c1C`, for which the activation was 38.3% (active).

Take `O=C(COc1ccc(Br)cc1F)NCC1(N2CCCCC2)CCCCC1`: the activation is -3.51% (inactive).

On to `O=C(NCC(=O)N(Cc1cccs1)C(C(=O)NC1CCCCC1)c1ccco1)c1cccs1` (configuration not stated), for which the activation was 67.7% (active).

As to `N#Cc1cccc(C(=O)NCC2CCN(C(=O)C(=O)c3cc4ccccc4o3)CC2)c1`, the activation is -4.03% (inactive).

As to `Cc1noc(C)c1C(=O)Nc1ccccn1`, the activation is -1.19% (inactive).

Regarding `CCCc1cc(C(=O)Nc2ccc(C(=O)OC)cc2)cs1`, the activation is 0.573% (inactive).

Consider `Cn1cccc1C(=O)NNC(=O)COc1ccc(Br)cc1`, for which the activation was 3.43% (inactive).

On to `CCOC(=O)N1CCN(C(=O)c2ccccc2N(Cc2ccccc2)S(=O)(=O)c2ccc(OC)cc2)CC1`, for which the activation is -3.31% (inactive).

Turning to `Cn1cnnc1SCC(=O)Nc1ccc(N2CCOCC2)cc1`, the activation was -1.68% (inactive).

With `Cc1ccc(-n2cc3ccc([N+](=O)[O-])cc3n2)cc1`, the activation was 44.6% (active).

Take `O=C(CSc1nc2ccc([N+](=O)[O-])cc2[nH]1)c1ccc(Cl)cc1`: the activation was -2.13% (inactive).

`CC(C)Oc1ccc(CN2CCC2(C)C(=O)NCc2ccc(C(F)(F)F)cc2)cc1` (configuration not stated): the activation was -2.84% (inactive).

In the case of `CN1CCCCC(NC(=O)C(C)(C)C)C1=O` (configuration not stated), the activation is -0.306% (inactive).

Consider `O=C(NC(=O)c1ccccc1)Nc1ccccc1O`, for which the activation was 40.2% (active).

On to `O=C(O)CCCCc1nc2ccccc2s1`, for which the activation is -1.61% (inactive).

For the molecule `CCc1ccccc1NC(=O)CSc1nnc(CCNC(=O)OC(C)(C)C)o1`, the activation is -2.11% (inactive).

For `Cc1ccc(C)c(CN2CCC(CNC(=O)C3CCCN(c4ncnc5c4nc4n5CCCCC4)C3)CC2)c1` (configuration not stated), the activation was 2.22% (inactive).

With `O=C(NCCCn1ccnc1)c1cc(-c2ccccc2)on1`, the activation is 113% (active).

In the case of `COc1ccc(OC)c(CN2C(=O)CCC2(C)c2nnnn2Cc2ccccc2)c1` (configuration not stated), the activation is -0.624% (inactive).

With `CS(=O)(=O)c1ccc(Cl)c(NC(=O)Nc2ccccc2)c1`, the activation was 1.45% (inactive).

Regarding `CCC(C)(C)NC(=O)C(c1cccn1C)N(Cc1ccc(C)cc1)C(=O)Cn1nnc2ccccc21` (configuration not stated), the activation was 0.194% (inactive).

As for `O=C(c1ccc(CS(=O)Cc2ccccc2Cl)o1)N1CCN(c2ccccc2)CC1` (configuration not stated), the activation was -4.44% (inactive).

As to `O=C(Nc1ccc2ccccc2c1[N+](=O)[O-])c1ccccc1`, the activation is 55.8% (active).

In the case of `Cn1c(S(=O)(=O)O)nc2ccccc21`, the activation is -1.9% (inactive).

For `CCOC(=O)Cn1c2c(n(-c3ccc(F)cc3)c1=O)C=C(c1ccccc1)[C@@H](C)C(C(=O)N(C)C1CCCCC1)=C2`, the activation is -5.16% (inactive).

As to `COC(=O)[C@]12C[C@H](CC(=O)NCc3cccc(C(F)(F)F)c3)C(=O)N(Cc3ccc4c(c3)OCO4)C1=C[C@H](COCc1ccccc1)O[C@@H]2C`, the activation is -11.9% (inactive).

As for `O=C(Cc1nn[nH]n1)NCCC1=CCCCC1`, the activation was 1.57% (inactive).

Consider `O=C(O)CSCc1nc2ccccc2s1`, for which the activation is 39.2% (active).

As for `COc1ccc(OC)c(C(O)c2ncc(-c3cccc(C(F)(F)F)c3)[nH]2)c1` (configuration not stated), the activation was -1.7% (inactive).

Regarding `CCOC(=O)C=Cc1ccc(C(=O)OCC)[nH]1`, the activation is -4.57% (inactive).

`CC1CCN(C(=O)COC(=O)c2cc(=O)[nH]c3ccccc23)CC1`: the activation was -3.48% (inactive).

Regarding `CCN1C(=O)[C@@H]2[C@@H]3CN(S(=O)(=O)c4ccccc4C)[C@@H](c4ccc(Cl)cc4)[C@@H]3C(=O)C[C@@H]2C1=O`, the activation is -1.76% (inactive).

Turning to `COC(=O)c1c(-c2ccc(OC)cc2)c2c(c3c4ccccc4n(S(=O)(=O)c4ccc(C)cc4)c13)C(=O)N(C)C2`, the activation is -6.59% (inactive).

Take `N#CCCN(C(=S)Nc1ccc(Cl)c(Cl)c1)C1CCCCC1`: the activation was -1.58% (inactive).

In the case of `Clc1ccc(Nc2nc(-c3cccs3)cs2)nc1`, the activation is 25.2% (inactive).

For `C=CC1=CCN(S(=O)(=O)C(C)(C)C)[C@@H]1CCO`, the activation was -5.37% (inactive).

For `O=C(N[C@H](Cc1ccccc1)C(=O)N1CCCN(Cc2cccs2)CC1)[C@H]1O[C@@H](n2ccc(=O)[nH]c2=O)[C@H](O)[C@@H]1O`, the activation is 2.26% (inactive).

With `Cc1ccc(Cc2c(-c3ccc(Cl)cc3)nc3c4ccccc4ccn23)cc1`, the activation is -0.0465% (inactive).
